Experimental data taken from PubChem BioAssay.
Calls of active or inactive are those of the source.

What was measured:
[1] = system: Human papillomavirus type 1a protein E7 (residues 44-93); test: small molecules binding HPV E7 44-93 – biochemical, small-molecule microarray, residues 44-93, 635 nm fluorescence, primary screen (AID 1108); conditions: fluorescence 635 nm, higher = more signal;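 note: E7 fragment applied at 1 µg/mL in TBST for 1 h at 4 C; score combines spot fluorescence with its signal to noise ratio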
[2] = hepatitis C replication reporter changes, two-sided – Huh7 cells, luciferase reporter, HCV replication inhibitor project, primary screen (AID 1109); conditions: Huh7 HCV replicon luciferase reporter, 48 h; higher = more signal;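 note: huh7 hepatoma cells harbouring a luciferase neomycin HCV replicon reporter; luciferase luminescence as measure of HCV replicon replication; test concentration not given here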
[3] = target: Left-right determination factor 2 (Homo sapiens) (UniProt O00292); test: small molecules binding LEFTY2 protein – biochemical, small-molecule microarray, 635 nm fluorescence scan, primary screen (AID 1110); conditions: higher = more signal
Chain of Left-right determination factor 2 (Homo sapiens) (O00292 whole entry, looked up): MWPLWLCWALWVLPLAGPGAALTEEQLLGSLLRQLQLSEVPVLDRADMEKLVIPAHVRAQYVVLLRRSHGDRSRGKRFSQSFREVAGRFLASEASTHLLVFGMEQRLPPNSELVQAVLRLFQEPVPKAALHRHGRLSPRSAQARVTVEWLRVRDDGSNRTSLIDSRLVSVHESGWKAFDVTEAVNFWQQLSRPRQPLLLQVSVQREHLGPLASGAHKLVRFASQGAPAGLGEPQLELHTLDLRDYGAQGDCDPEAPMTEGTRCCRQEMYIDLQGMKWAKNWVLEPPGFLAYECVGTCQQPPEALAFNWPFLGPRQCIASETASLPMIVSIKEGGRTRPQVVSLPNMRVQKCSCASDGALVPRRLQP

[4] = target: Calmodulin-1 (Homo sapiens) (UniProt P0DP23); test: small molecules binding calmodulin-1 with EGTA – biochemical, small-molecule microarray, Cy5-labelled CALM1, profiling panel (AID 1111); conditions: Cy5-CALM1 binding fluorescence, higher = more signal;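 note: labelled calmodulin applied in Tris saline Tween buffer holding calcium plus EGTA and DTT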
[5] = target: Calmodulin-1 (Homo sapiens) (UniProt P0DP23); test: small molecules binding Ca-loaded calmodulin-1 – biochemical, small-molecule microarray, Cy5-labelled CALM1, plus calcium, artefact control for SMM control-protein annotation, profiling panel (AID 1112); conditions: Cy5-CALM1 binding fluorescence, higher = more signal;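 note: score merges spot fluorescence with signal to noise from triplicate slides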
[6] = probe aWnt5a binding to arrayed compounds – biochemical, biotinylated probe, 635/667 nm fluorescence, primary screen (AID 1113); conditions: small-molecule microarray, higher = more signal;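 note: score merges 667 nm fluorescence intensity with signal-to-noise per printed feature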
[7] = probe aShh binding to arrayed compounds – biochemical, biotinylated probe, 635/667 nm fluorescence, primary screen (AID 1114); conditions: small-molecule microarray, higher = more signal;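 note: probe is biotin-labelled aShh protein from a stem cell growth factor screen; measures binding of labelled protein to compounds printed on the slide; score merges feature fluorescence at 667 nm with signal-to-noise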
[8] = probe aNog binding to arrayed compounds – biochemical, biotinylated probe, 635/667 nm fluorescence, primary screen (AID 1115); conditions: small-molecule microarray, higher = more signal;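 note: probe is biotinylated aNog protein used at 0.15 µg/mL for 1 h at 4 C; z-score combines 667 nm fluorescence of each spot with its signal to noise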
[9] = target: Torsin-1A-interacting protein 1 (Homo sapiens) (UniProt Q5JTV8); test: compound microarray binding of lysate hLAP1 – cell lysate, small-molecule microarray, COS7 lysate, 635/667 nm fluorescence, primary screen (AID 1116); conditions: 635 nm fluorescence, higher = more signal
Chain of Torsin-1A-interacting protein 1 (Homo sapiens) (Q5JTV8 whole entry, looked up): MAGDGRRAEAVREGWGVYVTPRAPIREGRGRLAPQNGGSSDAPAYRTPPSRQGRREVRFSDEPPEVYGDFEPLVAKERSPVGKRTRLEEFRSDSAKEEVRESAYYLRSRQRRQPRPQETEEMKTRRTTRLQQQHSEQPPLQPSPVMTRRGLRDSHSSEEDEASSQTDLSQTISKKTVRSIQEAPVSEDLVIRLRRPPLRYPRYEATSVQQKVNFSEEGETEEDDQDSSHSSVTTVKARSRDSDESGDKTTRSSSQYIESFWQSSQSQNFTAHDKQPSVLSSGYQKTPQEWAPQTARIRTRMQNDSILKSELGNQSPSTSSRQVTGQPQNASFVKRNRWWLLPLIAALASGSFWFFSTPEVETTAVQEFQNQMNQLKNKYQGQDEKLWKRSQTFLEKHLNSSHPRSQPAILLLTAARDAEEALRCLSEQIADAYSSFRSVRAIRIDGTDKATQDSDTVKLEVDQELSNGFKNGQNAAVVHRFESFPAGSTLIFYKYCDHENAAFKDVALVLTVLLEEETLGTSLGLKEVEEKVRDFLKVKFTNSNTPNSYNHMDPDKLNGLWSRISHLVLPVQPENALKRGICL

[10] = target: Alpha-bungarotoxin (Bungarus multicinctus) (UniProt P60615); test: compounds binding labelled alpha-BTX control protein – biochemical, small-molecule microarray, Alexa647 label, 635/667 nm fluorescence, artefact control for SMM control protein annotation, profiling panel (AID 1117); conditions: alpha-BTX-A647 binding fluorescence, higher = more signal
Chain of Alpha-bungarotoxin (Bungarus multicinctus) (P60615 whole entry, looked up): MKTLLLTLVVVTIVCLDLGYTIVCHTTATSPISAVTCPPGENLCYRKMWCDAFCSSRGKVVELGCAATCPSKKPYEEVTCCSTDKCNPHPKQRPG

Albumin (Bos taurus) = Albumin (Bos taurus) (UniProt P02769); test: compounds binding labelled BSA control protein – biochemical, small-molecule microarray, Alexa647 label, 635/667 nm fluorescence, artefact control for SMM control protein annotation, profiling panel (AID 1118); conditions: BSA-A647 binding, fluorescence 635 nm, higher = more signal;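 note: score merges 667 nm emission intensity and signal-to-noise per printed compound spot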
Chain of Albumin (Bos taurus) (P02769 whole entry, looked up): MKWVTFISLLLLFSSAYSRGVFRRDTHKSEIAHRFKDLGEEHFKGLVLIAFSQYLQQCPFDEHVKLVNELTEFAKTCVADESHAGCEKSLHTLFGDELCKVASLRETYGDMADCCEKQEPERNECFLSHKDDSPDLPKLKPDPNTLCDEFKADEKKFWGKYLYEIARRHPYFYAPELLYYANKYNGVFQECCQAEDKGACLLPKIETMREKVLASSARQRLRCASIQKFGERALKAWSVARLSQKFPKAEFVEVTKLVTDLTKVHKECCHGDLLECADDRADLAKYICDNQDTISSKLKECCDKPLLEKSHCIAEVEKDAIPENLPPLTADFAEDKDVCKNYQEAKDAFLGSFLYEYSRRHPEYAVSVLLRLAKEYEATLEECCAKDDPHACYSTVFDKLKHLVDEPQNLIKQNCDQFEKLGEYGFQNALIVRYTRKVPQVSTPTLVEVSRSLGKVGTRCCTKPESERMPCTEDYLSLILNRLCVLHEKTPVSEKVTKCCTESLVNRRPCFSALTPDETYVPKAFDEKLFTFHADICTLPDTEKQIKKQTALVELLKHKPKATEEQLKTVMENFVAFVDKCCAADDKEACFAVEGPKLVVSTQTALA

[11] = probe aXIP binding to arrayed compounds – biochemical, NeuroSMM set, 635/667 nm fluorescence, primary screen (AID 1119); conditions: small-molecule microarray, higher = more signal, called active from +8 up or from −8 down;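 note: probe is the protein aXip251-270 applied at 1 µg/mL to compound-printed slides; binding of probe to printed compounds measured as 667 nm fluorescence plus signal to noise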
[12] = probe aNOTCH3 binding on compound microarray – biochemical, small-molecule microarray, 635/667 nm fluorescence, primary screen (AID 1120); conditions: higher = more signal;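 note: probe is a biotin-tagged antibody raised against NOTCH3 rather than NOTCH3 protein; score merges spot fluorescence near 667 nm with spot signal to noise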
[13] = probe aNOTCH2 binding on compound microarray – biochemical, small-molecule microarray, 635/667 nm fluorescence, primary screen (AID 1121); conditions: higher = more signal;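 note: score merges feature fluorescence read at 667 nm with its signal to noise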
[14] = target: Carbonic anhydrase 2 (Homo sapiens) (UniProt P00918); test: compounds binding carbonic anhydrase 2 – biochemical, small-molecule microarray, Alexa647-labelled CAII, profiling panel (AID 1122); conditions: CAII-A647 binding fluorescence, higher = more signal
[15] = COS7 lysate on small-molecule microarray, probe aHis, 635 nm (AID 1123); conditions: COS7 cell lysate, fluorescence, higher = more signal;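 note: z-score combines 667nm fluorescence intensity with signal-to-noise per printed compound spot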
[16] = probe aLAP1 signal on lysate-treated microarray – cell lysate, small-molecule microarray, COS7 lysate, primary screen (AID 1124); conditions: probe aLAP1, fluorescence, higher = more signal;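 note: lysate comes from COS7 cells expressing LAP1 and is applied at 0.3 µg/mL; score merges spot fluorescence near 667 nm with signal-to-noise over triplicate slides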
Sam68 (KHDRBS1) = test: compounds binding KHDRBS1 protein – biochemical, small-molecule microarray, 635 nm fluorescence, primary screen (AID 1125); conditions: higher = more signal;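 note: score merges 667 nm channel intensity with signal to noise over triplicate slides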
[17] = system: Chordin-like protein 2 (CHRDL2); test: compounds binding chordin-like 2 – biochemical, small-molecule microarray, 635 nm fluorescence, primary screen (AID 1126); conditions: fluorescence 635 nm, higher = more signal;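 note: printed compound slides probed with Chrdl2 protein at 4 µg/mL for 1 h at 4 C; score merges 667 nm emission intensity with signal to noise over three replicate slides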
[18] = target: Concanavalin-A (Canavalia ensiformis) (UniProt P02866); test: compounds binding concanavalin A lectin – biochemical, small-molecule microarray, Alexa647 label, 635 nm, artefact control for SMM control protein annotation, primary screen (AID 1127); conditions: ConA-A647 binding fluorescence, higher = more signal;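 note: z combines 667 nm emission intensity with signal-to-noise across three replicate slides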
Chain of Concanavalin-A (Canavalia ensiformis) (P02866 whole entry, looked up): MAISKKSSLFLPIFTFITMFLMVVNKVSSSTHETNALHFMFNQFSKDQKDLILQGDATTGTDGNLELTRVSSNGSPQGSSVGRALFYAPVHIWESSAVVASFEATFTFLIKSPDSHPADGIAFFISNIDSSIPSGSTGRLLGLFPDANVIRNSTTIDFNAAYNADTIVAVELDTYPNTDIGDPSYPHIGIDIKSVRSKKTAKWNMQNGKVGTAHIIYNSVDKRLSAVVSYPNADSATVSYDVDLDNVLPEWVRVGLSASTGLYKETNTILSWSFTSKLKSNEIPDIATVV

SMILES	composite z-score [1]	z-score [2]	composite z-score [3]	composite z-score [4]	composite z-score [5]	composite z-score [6]	composite z-score [7]	composite z-score [8]	composite z-score [9]	composite z-score [10]	composite z-score (Albumin (Bos taurus))	composite Z-score [11]	composite z-score [12]	composite z-score [13]	composite z-score [14]	composite z-score [15]	composite z-score [16]	composite z-score (Sam68 (KHDRBS1))	composite z-score [17]	composite z-score [18]
CCN1C(=O)[C@H]2[C@H]3[C@H](O)[C@H](O)CC(=NNC(=O)OCc4ccccc4)[C@H]3CC[C@H]2C1=O	0.663	-0.0788	0.227	-0.307	-0.767	-0.0459	0.0637	-0.452	0.185	0.504	0.185	-0.431 (inactive)	0.0145	-0.129	-0.0576	0.0949	-0.198	-0.813	-0.0255	0.514
C[C@@H]1CC[C@H]2C(=O)OC(CN3C(=O)c4ccccc4C3=O)CN2[C@H]1c1ccc(Br)cc1 (stereo not given in full)	0.901	0.302	0.113	1.53	0.772	-0.091	0.111	0.243	0.419	0.666	0.808	0.372 (inactive)	-0.0984	0.178	0.305	0.787	0.376	0.438	0.333	0.781
Cc1ccc(C(C)C)n1C(=O)OC(C)(C)C	0.471	1.85	0.587	-0.159	-0.659	-0.0704	-0.13	-0.255	0.241	0.0251	-0.0834	1.17 (inactive)	-0.118	-0.153	-0.0359	0.0884	0.322	0.456	0.501	0.173
C#CCCCON=C1C[C@@H](O)[C@@H](O)[C@@H]2[C@@H]3C(=O)N(CC)C(=O)[C@@H]3CC[C@H]12	0.51	-0.0718	0.278	-0.0398	-0.304	-0.089	-0.307	-0.353	0.779	0.573	-0.0021	0.52 (inactive)	-0.118	-0.148	0.728	1.35	0.187	0.866	-0.0382	-0.357
COc1ccc(COC(=O)NN=C2C[C@@H](O)[C@@H](O)[C@@H]3[C@@H]4C(=O)N(Cc5ccc6c(c5)OCO6)C(=O)[C@@H]4CC[C@H]23)cc1	-0.433	-0.191	-0.34	-0.704	-0.276	0.0438	0.0121	0.788	0.0406	0.164	0.252	0.0467 (inactive)	0.0534	-0.0523	-0.32	0.352	-0.257	-0.319	-0.486	-1.15
CC(CCN1CCCCc2nc(C)c(C)cc21)=NO[C@H](C)c1cn([C@@H]2COC[C@H]2O)nn1	0.421	-0.219	1.35	-0.197	-0.835	-0.222	-0.112	-0.158	0.337	1.3	0.43	-1.61 (inactive)	0.156	0.0097	0.616	0.298	0.0986	1.2	1.49	0.685
